# Source: PubChem
# The list is not random: actives were taken first. Their share in the collection is about 31%.
# CYP2C19 inh: blockers of cytochrome P450 2C19 activity – biochemical, luminescence, ADME assay, primary screen; CYP2C19 Supersomes, luciferin-H EGE luminescence, 30 min; inhibition, % at 5 µM; hit rate 21% among 96,000; AID 778, 2007;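 active = CYP2C19 inhibition above a set limit at 5 µM in the primary screen, cut at about 50% in these data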;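 also: plate controls were negative control wells for no effect and 2.5 mM tranylcypromine positive control for full effect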
# CYP2C9 inh: blockers of cytochrome P450 2C9 activity – biochemical, luminescence, ADME assay, primary screen. hit rate 20% among 96,000. P11712. inhibition, % at 5 µM. CYP2C9 Supersomes, luciferin-H conversion;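 active = blocking of liver enzyme CYP2C9 beyond about 50% at 5 µM, limit read from the data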
# Target sequence (P11712 whole entry, looked up): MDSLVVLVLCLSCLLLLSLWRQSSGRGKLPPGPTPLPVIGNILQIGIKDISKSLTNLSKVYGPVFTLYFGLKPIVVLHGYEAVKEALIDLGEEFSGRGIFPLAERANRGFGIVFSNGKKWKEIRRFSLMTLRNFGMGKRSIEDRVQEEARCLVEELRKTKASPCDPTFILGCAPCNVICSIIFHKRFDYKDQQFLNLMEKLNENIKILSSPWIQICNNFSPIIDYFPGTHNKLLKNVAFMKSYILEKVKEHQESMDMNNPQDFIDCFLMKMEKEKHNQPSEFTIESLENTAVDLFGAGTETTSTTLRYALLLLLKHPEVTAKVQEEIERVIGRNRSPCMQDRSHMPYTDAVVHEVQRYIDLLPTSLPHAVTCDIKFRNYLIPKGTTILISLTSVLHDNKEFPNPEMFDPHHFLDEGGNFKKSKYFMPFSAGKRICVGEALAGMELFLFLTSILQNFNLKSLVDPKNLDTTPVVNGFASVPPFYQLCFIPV
# CYP2C19 act: human CYP2C19 activators, primary screen, biochemical, luminescence | activation factor at 5 µM | 96,000 tested, under 10 active | Cytochrome P450 2C19 (Homo sapiens), P33261 | AID 1025, 2008 | recombinant CYP2C19, luciferin-H EGE luminescence; hits give high values; 0 = fully inhibited enzyme, 1 = untreated enzyme;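 active = activation factor of at least 2 at 5 µM in the primary screen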;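 also: 0 = wells with 2.5 mM tranylcypromine and 1 = vehicle-only wells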
# CYP2C9 act: human CYP2C9 activators, primary screen, biochemical, luminescence; Cytochrome P450 2C9 (Homo sapiens), P11712; recombinant CYP2C9, luciferin-H conversion; hits give high values; factor 1 = untreated enzyme, 0 = blocked; activation factor at 5 µM; hit rate 1.4% among 96,000;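 active = activation factor of 2 or more for CYP2C9 at a 5 µM dose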;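 also: 0 = sulfaphenazole-blocked wells and 1 = vehicle-only wells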
# PLAP activator: PLAP enzyme activators, biochemical, luminescence, HTS | Alkaline phosphatase, placental type (Homo sapiens), P05187 | purified PLAP enzyme, luminescent substrate read-out; hits give high values | activation fold at 20 µM | hit rate 1.2% among 96,000 | AID 696, 2007; in the data active = activation fold above about 2
# Numbers without * were called inactive.
SMILES,CYP2C19 inh,CYP2C9 inh,CYP2C19 act,CYP2C9 act,PLAP activator
COC(=O)c1cc(Br)c(=O)n(CCN2CCCCC2)c1,-1.3,2.0,1,1,1
Cc1ccc(CN(Cc2cc3cc4c(cc3[nH]c2=O)OCCO4)Cc2nnnn2Cc2ccco2)cc1,88.5*,95.8*,0.1,0,1.6
Cc1ccc(S(=O)(=O)N(Cc2nccn2C)C(C)C)cc1,18.8,6.7,0.8,0.9,1
CC(=O)Nc1ccc(NC(=O)C2CC(=O)N=C(N)S2)cc1 (stereo not given),-1.8,0.7,1,1,1
Cc1ccc(S(=O)(=O)NCCCNC(=O)N2CCOCC2)cc1,5.8,-4.3,0.9,1,1
CC1CCCN(S(=O)(=O)Cc2ccc(Cl)cc2)C1 (stereo not given),97.0*,-0.7,0,1,0.8
N#Cc1ccc(-c2csc(NNC(=O)c3ccccc3)n2)cc1,-14.1,-17.8,1.1,1.2,1
O=C(CSc1nnc(Cn2nnc3ccccc32)o1)N(Cc1ccc(F)cc1)c1ccccc1,31.7,59.0*,0.7,0.4,1
O=c1sc2ccccc2n1CCCOc1ccccc1,47.1,62.2*,0.5,0.4,0.9
CC1=C(C(=O)OCc2ccc3c(c2)OCO3)C(c2ccccc2)NC(=O)N1 (stereo not given),36.7,35.0,0.6,0.7,0.6
CCOc1ccccc1-c1nc(-c2ccc(C)nc2OC)no1,12.8,-29.7,0.9,1.3,1
O=C(NC(=S)Nc1ccc(C(=O)N2CCOCC2)cc1)c1ccc([N+](=O)[O-])cc1,17.6,4.3,0.8,1,1
O=C(COc1ccccc1)N1CCN(c2ncnc3c2cnn3-c2ccccc2)CC1,80.1*,71.2*,0.2,0.3,1.6
CCOC(=O)c1c(C)c(C(=O)N2CCN(c3cccc(Cl)c3)CC2)c(C)n1C,66.8*,74.0*,0.3,0.3,1.2
COc1ccc(N2C(=O)C3CCCN3C2c2ccc(C)cc2)cc1Cl (stereo not given),9.7,32.8,0.9,0.7,1.3
CCc1ccc(N=CC23c4ccccc4C(c4ccccc42)C2C(=O)N(c4ccc(OC)cc4)C(=O)C23)cc1 (stereo not given),29.1,2.6,0.7,1,1.1
COn1c(SC(C)C)nc2ccccc2c1=O,26.4,18.1,0.7,0.8,1
COc1cccc(OC)c1C(=O)N1CCN(S(=O)(=O)c2ccc(C)cc2)CC1,10.7,35.3,0.9,0.6,1.3
COc1ccc(-c2cc(C(=O)N/N=C/c3sccc3C)c3ccccc3n2)c(OC)c1,65.3*,87.8*,0.3,0.1,1.6
CCn1c(SCc2ccc(C(=O)Nc3cc(C)cc(C)c3)cc2)nnc1-c1ccncc1,44.0,42.2,0.6,0.6,1.3
COc1cc(-c2noc(-c3ccccc3C(=O)NCc3ccco3)n2)cc(OC)c1OC,11.3,50.2*,0.9,0.5,1.3
O=C(COc1ccccc1Cl)NCc1ccco1,25.0,6.3,0.8,0.9,0.9
COc1cc(/C=C2/CCC/C(=C\c3cc(O)c(OC)c(Cl)c3)C2=O)cc(Cl)c1O,19.8,-55.4,0.8,1.6,0.3
CCOC(=O)c1oc2nc(C(C)C)c3c(c2c1N)CCC3,37.6,15.7,0.6,0.8,0.9
CN(C)S(=O)(=O)N(CC(=O)Nc1cccc(F)c1)c1ccccc1,42.7,56.6*,0.6,0.4,0.8
SMILES,CYP2C19 inh,CYP2C9 inh,CYP2C19 act,CYP2C9 act,PLAP activator
CCOC(=O)N1CCN(C(=O)c2ccc3c(=O)n(CCC4=CCCCC4)c(=O)[nH]c3c2)CC1,46.4,43.0,0.5,0.6,1.1
CCOC(=O)C1CCN(CCC(=O)Nc2cccc(Cl)c2)CC1,52.5*,75.3*,0.5,0.2,1.7
O=C(Cn1c(=O)oc2cc(S(=O)(=O)N3CCCCCC3)ccc21)NC1CCCCCCC1,15.2,26.2,0.8,0.7,0.9
COC(=O)c1c(NS(=O)(=O)c2ccc3ccccc3c2)sc2c1CCCC2,99.5*,98.5*,0,0,1.6
CCc1ccc(N/C(SC)=C(/C#N)C(N)=O)cc1,29.1,49.5,0.7,0.5,0.9
O=C(Nc1ccc(Nc2ccccc2)cc1)c1ccc(Br)o1,28.7,51.4*,0.7,0.5,0.6
CS(=O)(=O)N1CCN(C(=O)c2cc(-c3ccncc3)nc3ccc(Cl)cc23)CC1,36.4,67.5*,0.6,0.3,1.1
Cc1cc(=O)[nH]c(-c2ccccc2)n1,2.0,5.1,1,0.9,1
O=C(NCCc1c[nH]c2ccccc12)Nc1ccccc1,91.2*,-19.9,0.1,1.2,0.8
Cn1cc(S(=O)(=O)N2CCN(C(=O)c3ccco3)CC2)c(=O)n(C)c1=O,-14.7,-21.6,1.1,1.2,1
NC(=O)C1CCN(Cc2nnnn2Cc2ccco2)CC1,-5.8,-2.2,1.1,1,0.9
CCCNC(=O)c1cccc(COCC(F)(F)C(F)F)c1,47.8,31.0,0.5,0.7,1
C=CCn1c(SCC(=O)Nc2cc(C)on2)nc2sc3c(c2c1=O)CCCC3,-15.1,-13.7,1.2,1.1,0.9
CCOc1ccccc1C(=O)NC1CC2CCCC(C1)N2Cc1nnnn1Cc1ccco1 (stereo not given),87.9*,98.0*,0.1,0,1.6
O=C(CN1CCN(Cc2ccccc2)CC1)NC(=O)NC1CCCCC1,1.6,8.1,1,0.9,1.2
CCc1ccc(NC(=O)CSc2nnc(CC)c(CC)n2)cc1,64.1*,49.4,0.4,0.5,0.9
COc1ccccc1C1(CC(=O)Nc2nccs2)CCOC(C(C)C)C1 (stereo not given),91.8*,67.3*,0.1,0.3,1.3
COc1ccc(N2CCN(C(=O)CSc3nnc(-c4ccc5[nH]c(C)c(C)c5c4)o3)CC2)cc1,4.2,4.5,1,1,0.9
CN1CCN(C(=O)CCCOc2ccc(Cl)cc2Cl)CC1,66.7*,-25.0,0.3,1.3,1.3
O=c1c(-c2nc3ccccc3o2)c2oc3ccccc3n2c2ccccc12,7.8,5.5,0.9,0.9,0.8
COc1ccc(C)cc1S(=O)(=O)N(CC(=O)NCc1ccc(Cl)cc1)Cc1ccccc1,72.1*,89.4*,0.3,0.1,1.5
COc1cc(NS(=O)(=O)c2ccc3c(c2)oc(=O)n3C)cc(OC)c1OC,46.3,70.8*,0.5,0.3,0.8
Cc1cccc(N2CCN(C(=O)C3CCN(S(=O)(=O)c4cccc5cccnc45)CC3)CC2C)c1 (stereo not given),85.2*,-31.5,0.1,1.3,1.4
CC(=O)c1cnc2nc(C(F)(F)F)nn2c1C,-1.0,-10.2,1,1.1,0.9
CCCc1nc2oc3c(N4CCNCC4)ncnc3c2c2c1CCCC2,9.2,9.4,0.9,0.9,1.3
CCc1ccc(C2NC(=S)NC3=C2C(=O)N(c2ccccc2OC)C(c2ccc(CC)cc2)N3)cc1 (stereo not given),3.8,6.0,1,0.9,1.9
CN1CCN(CC(C)(C)NS(=O)(=O)c2ccc(Cl)cc2)CC1,94.8*,0.8,0.1,1,1.5
